Results as given in PubChem BioAssay (NCATS).
Results filed as inconclusive are left out. Entries that show only a call come without a potency. Active and inactive are the calls of the source. Calls follow the shape of the dose curve; as a rule, active = well fitted cell-killing curve with a large enough effect; inconclusive = small, poorly fitted or top-dose-only effect, or effect the other way; inactive = no such curve, though single readings can be large or run the other way.

assay: Quantitative High-Throughput drug screen in 47 multiple myeloma cell lines against the NCATS MIPE library collection: KMS26_JCRB cell viability assay (AID 1918975); settings: KMS26 myeloma cells viability, CellTiter-Glo ATP, 48 h; series mostly up to 45.8 µM; also: nearly all actives have a fitted effect of over 45% in size
Summary of the method: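 Approved and investigational drugs from MIPE 4.0 were added by pin tool to 500 cells per well. After 48 hours at 37C, ATP-based CellTiter-Glo luminescence indicated remaining viability.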
Potency is read from the fitted curve at half-maximal effect.

SMILES | Potency
COC(=O)Nc1nc2ccc(C(=O)c3ccccc3)cc2[nH]1 | 8.33 µM (active)
CCN(CC)CCn1c(=O)c(Cc2ccc(OC)cc2)nc2ccccc21 | inactive
CCOC(=O)c1ccc(C#Cc2ccc3c(c2)C(C)(C)CCS3)nc1 | inactive
CN1CCCC(n2nc(Cc3ccc(Cl)cc3)c3ccccc3c2=O)CC1 (stereo not given) | 3.72 µM (active)
CNS(=O)(=O)Cc1ccc2[nH]cc(CCN(C)C)c2c1 | inactive
CNS(=O)(=O)CCc1ccc2[nH]cc(C3CCN(C)CC3)c2c1 | 2.96 µM (active)
Cc1cccc(N(C)C(=S)Oc2ccc3ccccc3c2)c1 | inactive
CS(=O)(=O)c1ccc([C@@H](O)[C@@H](CO)NC(=O)C(Cl)Cl)cc1 | inactive
Nc1ccc(S(=O)(=O)Nc2ccccn2)cc1 | inactive
CC(C)(C#N)c1cc(Cn2cncn2)cc(C(C)(C)C#N)c1 | inactive
CCCOc1ccc(C(=O)OCCN(CC)CC)cc1N | inactive
CC[C@H](NC(C)C)[C@H](O)c1ccc(O)c2[nH]c(=O)ccc12 | inactive
NC(=O)c1cccc(N)c1 | inactive
CC(C)C1CCC(C(=O)N[C@H](Cc2ccccc2)C(=O)O)CC1 (stereo not given in full) | inactive
COc1cc(NS(=O)(=O)c2ccc(N)cc2)nc(OC)n1 | inactive
Cc1noc(NS(=O)(=O)c2ccc(N)cc2)c1C | inactive
CC(=O)CC(c1ccccc1)c1c(O)c2ccccc2oc1=O (stereo not given) | inactive
COc1cccc(N(C)C(=S)Oc2ccc3c(c2)CCCC3)n1 | inactive
OC(Cn1cncn1)(Cn1cncn1)c1ccc(F)cc1F | inactive
COc1ccc(-c2ccc3cc(C(=O)O)ccc3c2)cc1C12CC3CC(CC(C3)C1)C2 | inactive
NC(=O)N1c2ccccc2CC(=O)c2ccccc21 | inactive
C[C@]12C=CC(=O)C=C1CC[C@@H]1[C@@H]2C(=O)C[C@@]2(C)[C@H]1CC[C@]2(O)C(=O)CO | inactive

assay: Quantitative High-Throughput drug screen in 47 multiple myeloma cell lines against the NCATS MIPE library collection: MMM1_PLB cell viability assay (AID 1918976); settings: MMM1 myeloma cells viability, CellTiter-Glo, 48 h; series mostly up to 45.8 µM; also: nearly all actives have a fitted effect of over 35% in size
Summary of the method: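 Myeloma cells (500/well) treated with MIPE 4.0 compounds for 48 h at 37 °C, 5% CO2. Viability read as ATP via CellTiter-Glo luminescence after 5 min at RT; DMSO-only wells = 100%, media-only = 0% viability.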

SMILES | Potency
CN1CCCC(n2nc(Cc3ccc(Cl)cc3)c3ccccc3c2=O)CC1 (stereo not given) | 8.33 µM (active)
CC(C)(C#N)c1cc(Cn2cncn2)cc(C(C)(C)C#N)c1 | 1.32 µM (active)
Cc1nnc(C(=O)NC(C)(C)c2nc(C(=O)NCc3ccc(F)cc3)c(O)c(=O)n2C)o1 | 7.43 µM (active)
